According to the supplement of paper PMC11417369:
± gives the standard deviation of the averaged measurements. Over roughly 25,000 sequences, “ln(normalized median fluorescence intensity)” has its median near 8.6; the highest 2% begin near 10. Only a selection was taken, and the highest values are over-represented in it overall.

The sequences below were run on PfAP2-EXP AP2 domain (GST-tagged) (assay: gcPBM binding intensity (ln(normalized median fluorescence intensity)); higher = stronger DNA binding).
Outline: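 Binding intensity values are the highest Masliner-normalised natural-log median intensity among replicate spots of either probe orientation. The binding step lasted 1 h in 1× PBS with 1% milk, 0.2 mg/ml BSA, 0.5% salmon testes DNA and 0.03% Triton X-100, using GST-tagged P. falciparum DNA-binding domains expressed in E. coli on an Agilent 4 × 180k array of primer-extended double-stranded 36-bp intergenic genomic probes plus negative controls. Alexa488 anti-GST antibody and a 488 nm scan detected bound protein.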

Row | Sequence | gcPBM binding intensity (ln)
1 | TTTTTTTTTTTTTTTTTTAAACACCTCAAAAAAAAA [CACACA_negctrl_site807] | 8.04 ± 0.36
2 | AAAATTAATAAATAAACACACATATATATATATATA [CACACA_site2598] | 10.1 ± 0.44
3 | TAATTTAAAATATATAGTACACACGTGAACACAAAT [XGTACX_site792] | 8.89 ± 0.45
4 | ATATATATATATATAACACACGTGTATATATATGTA [CACACA_site3644] | 10.2 ± 0.23
5 | TTGTATTATTATGTTGCACACATTTTATATAAAATA [CACACA_site3641] | 9.06 ± 0.31
6 | ATATAAACACTGAATGCATGCACATATATATATATA [TGCATGCA_site940] | 10.45 ± 0.049
7 | TTAATAAACCTTAGATGTACAGTTATATATAAAATA [XGTACX_site6681] | 8.54 ± 0.52
8 | AATTTATATGTTTTGTGTACACAATTTATTAAATTA [XGTACX_site6448] | 9.03 ± 0.29
9 | AAAATAATGTATATATGTACATATAAATATATATAT [XGTACX_site8081] | 9.32
10 | ACACAAGCACACAAATGTACATATATATATATATAT [XGTACX_site5146] | 10.2 ± 0.13
11 | AATGTGCTCGCTATTACACACTCATTGGGATAAACT [CACACA_site7043] | 8.56 ± 0.4
12 | ATTTTTTTTTTTTTTTTGGGGGGGTATACTTTTAAA [CACACA_negctrl_site1020] | 11.2 ± 0.18
13 | AAGATGGTAAAGAATTGTACGCGCATATATATATTT [XGTACX_site3904] | 9.69 ± 0.42
14 | TAATTGATTCTTCACCGTACTCACACATATATATAT [XGTACX_site6530] | 9.61 ± 0.14
15 | TTTGCAACATATAAAAGTACAAATAATATATTTATT [XGTACX_site890] | 8.41 ± 0.43
16 | TTTCCTAGCACATGCACACAAAAAAAAAAAAAAAAA [CACACA_site1404] | 8.35 ± 0.35
17 | AAAAATTTAAGTGGGGGTACATTTTTTTAACACCTT [XGTACX_site1093] | 9.46 ± 0.48
18 | AAGTATTTTTTTACATGTACATATATATATATATAT [XGTACX_site5065] | 10.2 ± 0.26
19 | ATTATAACACCTCCCCCCCTTTTTTTATGAAGACCA [CACACA_negctrl_site1043] | 10.6 ± 0.18
20 | ATGGAATAATCACGTACACACAAGAAAAAAAAAAAT [CACACA_site527] | 8.8 ± 0.56
21 | AAACAGAAGACATATACACACATACAAAAAAGTGCA [CACACA_site4699] | 8.81 ± 0.33
22 | TTAATAAAAGCCCATGCACACCTTAGAAAGTTTTAT [CACACA_site8003] | 8.43 ± 0.45
23 | AGGATACACGGACACACACACATATAGATTTATATA [CACACA_site6552] | 8.59 ± 0.52

Row | Sequence | gcPBM binding intensity (ln)
24 | TTTATATCTTATTATAGGAAAATGAATATTTTCTCT [TGCATGCA_negctrl_site478] | 8.19 ± 0.36
25 | GTATTTTTAAATGACACACACATATATATATATATA [CACACA_site1662] | 10.2 ± 0.5
26 | GGATATAACAAACACACACACACATATATATATATT [CACACA_site4141] | 8.59 ± 0.19
27 | AACAGATAATATAAAAAAAAAAAAAAAAATAATTAA [GTGCAC_negctrl_site69] | 8.07 ± 0.53
28 | AAGAAATAAATACATACACACATATATATATATATA [CACACA_site3362] | 10 ± 0.34
29 | CATCCAAAAATATTATGTACTAAATTTGGATGTATT [XGTACX_site3954] | 8.48 ± 0.47
30 | AAAAAAAAAAAATATATATATATATATATATATATA [CACACA_negctrl_site1606] | 10.3 ± 0.21
31 | CATATACACGAACACACACACATATAAATAAATATA [CACACA_site6379] | 8.73 ± 0.46
32 | AAAAAATGTTAAAAAAGTACTTTCTTTATTTAATAA [XGTACX_site2908] | 8.07 ± 0.4
33 | TACATTTAAAAAAAAACACACATATTTATATTTATA [CACACA_site7236] | 8.01 ± 0.49
34 | ACATGAATTTATATGTGTACTAACTATATTCTTAAA [XGTACX_site5966] | 8.27 ± 0.25
35 | CATATACATTGTATATGTACATATATATATATATAT [XGTACX_site3772] | 10.1 ± 0.36
36 | ATATATATAAATATATGTACTAATATATACATATAT [XGTACX_site2289] | 8.22 ± 0.092
37 | ATTTTTTCATATTCTACACACGTGAACAAATGTGTC [CACACA_site3007] | 8.69 ± 0.36
38 | AAGGTTTTGGGTTTTAATTAATTTAATATGATTATA [XGTACX_negctrl_site147] | 8.46 ± 0.59
39 | CTAAAGTAAATTTAAGCACACACAACGAATTTTTAT [CACACA_site8599] | 8.65 ± 0.45
40 | ATTACAAAAAAAAAAAAAAAAAAAAAAAAAAAAAAA [CACACA_negctrl_site448] | 7.95 ± 0.33
41 | ATATATATATATATATGTACACAGGACAATAATCCT [XGTACX_site6383] | 10.2 ± 0.33
42 | GTATATAATTTATATTGTACGCATATTATTATCATT [XGTACX_site7277] | 8.57 ± 0.25
43 | AATGAATAATTATTTTGTACATAATATTATATTTAT [XGTACX_site5350] | 8.34 ± 0.36
44 | ATAAAATCAAAATATACACACAAGGGGGAAAATCAA [CACACA_site2809] | 8.96 ± 0.42
45 | AGATAAAAAAAGTACACACACACATATATATATATA [CACACA_site3072] | 10.2 ± 0.26
46 | GTATATAATTATATATGTACTAAATAAATATTTTTA [XGTACX_site6062] | 8.29 ± 0.39

Row | Sequence | gcPBM binding intensity (ln)
47 | TTAACCACTAAAAGTACACACATATATACCTATATA [CACACA_site6026] | 8.45 ± 0.28
48 | TAAAGAAATAAATACATACACACATATATATATATA [CACACA_site3363] | 10.2 ± 0.5
49 | GGGGACGCGGGTGGGGGTACTCACACTATGCAAAAT [XGTACX_site7745] | 10.3 ± 0.4
50 | TTTAAAATTATAAGGATTAAAAAAAAAAAAAATAAA [CACACA_negctrl_site114] | 8.27 ± 0.45
51 | CACAAATATACAAATACACACAAATATACAAATACA [CACACA_site2385] | 8.7 ± 0.41
52 | ATATATATATATATAACACACGCAAAAAAATTAAAT [CACACA_site8395] | 10.2 ± 0.26
53 | ATATATATATATAATACACACTAAAGTAACATAATA [CACACA_site5580] | 9.74 ± 0.11
54 | ATATCACATATATATATATATATATATATATATATA [XGTACX_negctrl_site463] | 9.95 ± 0.61
55 | TTTGGGATAAAACAAAGTACTAACAAAATATATAAT [XGTACX_site8240] | 8.85 ± 0.47
56 | AAGAATATTATAAACACACACTTTATAAAGAATTAT [CACACA_site4241] | 8.51 ± 0.52
57 | ATTTTACATATTTGCACACATATATTTATATACATA [CACACA_site854] | 8.89 ± 0.4
58 | ATAATGTTTTATAATACACACATTATGTATATAAAT [CACACA_site4077] | 8.36 ± 0.38
59 | AAAAAAAAAAAAAACACACACATATATATATATATA [CACACA_site1891] | 10.2 ± 0.3
60 | TACGTTCTGATATATACACACCTGGTATTAATTATG [CACACA_site7113] | 8.93 ± 0.46
61 | ATAAATTTTTTTTTTTTTTTTTTTTTTTTTTTTTTT [CACACA_negctrl_site508] | 9.19 ± 0.057
62 | ATACAATAATATAAATGTACAAATTATATCTTCATT [XGTACX_site8994] | 8.37 ± 0.33
63 | AATGTATATATATATATATATATATATATTTATTTA [CACACA_negctrl_site113] | 8.43 ± 0.14
64 | ATAAAAATGGTGTTAACACACACATATATATATATA [CACACA_site8089] | 10.1 ± 0.38
65 | TTTTTTTTTTTTTTGGGTACATAATAATAACAAGTG [XGTACX_site1034] | 8.28 ± 0.32
66 | TATAATTATTTTTTCACACATATGTATTTATATATA [CACACA_site4205] | 8.88 ± 0.43
67 | AAAAAAAAAAAAAAAACACACATATATGTATATATA [CACACA_site3276] | 8.28 ± 0.5
68 | TTGTATAAAATATGTAGTACAATAATATAACATTTT [XGTACX_site8607] | 8.55 ± 0.2
69 | TAAAATGTACAGGACGCACACACATATATATATATA [CACACA_site3673] | 10.1 ± 0.22

Row | Sequence | gcPBM binding intensity (ln)
70 | TTTTAAATATGCCATACACACTACTATATAATAAAT [CACACA_site5119] | 8.58 ± 0.34
71 | TATTTACAAAAAAAATATAAAAAATATAAAATATAT [CACACA_negctrl_site575] | 8.12 ± 0.31
72 | TAAATAATATCTATCACACACGCATATATACATATA [CACACA_site2622] | 8.32 ± 0.44
73 | TTTATTATCTTATTCACACACATATATAAATATGTA [CACACA_site7369] | 8.58 ± 0.4
74 | TGTGCACGCATATACACACACAAATACAATGATAAA [CACACA_site6656] | 8.65 ± 0.36
75 | TTGTTCTTTCAAATTATACACACCAAAAAAAAAAAA [CACACA_site3070] | 8.53 ± 0.4
76 | TTTTTTTTTCGCTTTTGTACACATTTTATAGAACAG [XGTACX_site2416] | 8.87 ± 0.46
77 | TAATATCTACATATATGTACATATATATATATATAT [XGTACX_site7979] | 9.94 ± 0.4
78 | ATATTATATAATAATGCATGCACCTTATTTTCATTT [TGCATGCA_site405] | 10.2 ± 0.44
79 | ATATATATATACATATGTACATATATATTTATACAT [XGTACX_site2463] | 9.64 ± 0.33
80 | ATATATATATTAAATACACACATTTTTGATTAGGTT [CACACA_site3119] | 9.405 ± 0.078
81 | TATGTGCCAAAACACACACACATATATATATATATA [CACACA_site469] | 10.2 ± 0.11
82 | GAGAAATGGGGACACACACACATATTATATATATAT [CACACA_site4943] | 9.71 ± 0.2
83 | TTACTACTATATTATACACACATATATTTATTTATA [CACACA_site7274] | 8.7 ± 0.4
84 | TTTTGTGATCTTACCACCTTTCATAATATTAATAAA [GTGCAC_negctrl_site360] | 8.61 ± 0.31
85 | TATATAAATATACACCCACACACATATATATATATA [CACACA_site9247] | 10.2 ± 0.26
86 | ATATTTTTTTTCTACACACATACAAATATATATTAT [CACACA_site2359] | 8.97 ± 0.46
87 | ATATATATATATATATGTACATAATGCATATAATAT [XGTACX_site6142] | 10.2 ± 0.56
88 | AACATTATAGGACACACACACACATATATATATATA [CACACA_site4721] | 10.3 ± 0.13
89 | TGTAATCTGGAGAAAAGTACACAGTATCTGGTAGCT [XGTACX_site2039] | 8.53 ± 0.34
90 | AAATTAAAATATATATGTACATATATATATATATAT [XGTACX_site7844] | 10 ± 0.42
91 | AATAATATATTTAGGGGTACATAATAATATATTTTA [XGTACX_site8366] | 8.81 ± 0.6
92 | AATAATATACCTCTTGTGCACATATTAAAAGTTCAT [GTGCAC_site9536] | 8.97 ± 0.22
